# Source: PubChem BioAssay (EPA / NIEHS)
# Records with an inconclusive call do not appear. Activity calls are given as the source filed them. The calls were made as follows: active = hit-call score of the fitted dose curve at least 0.9, where 1 is the maximum; inconclusive = response in the unintended direction; inactive = score below 0.9.
# Key:
# [1] = molecular target: sheep Cyclooxygenase-1 (Cox1), PTGS1 (gene 443551) (UniProt P05979); assay: NVS_ENZ_oCOX1: NovaScreen (NVS) Enzymatic Assay for sheep Cyclooxygenase-1 (Cox1) (AID 2283239);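 also: actives reduce cyclooxygenase activity so potencies are for inhibitors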
# How it was run: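 COX1 from ovine seminal vesicles, activity read colorimetrically about 0.66 h after dosing. Primary screen in duplicate at 25 uM; actives retested in concentration series; loss of signal fitted versus DMSO.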
# [2] = NVS_IC_rCaBTZCHL: NovaScreen (NVS) Ion Channel Assay for Calcium Channel, Type L, Benzothiazepine Site (CaBTZCHL) (AID 2283337)
# How it was run: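 Rat cortical membrane preparation, cell-free. Radioligand displaced by test chemical; 1.5 h incubation; filtration, scintillation count. DMSO = negative control/baseline. Primary: duplicate, 25 uM; secondary: concentration series.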
# [3] = molecular target: rat Thyrotropin Releasing Hormone Receptor (TRH), Trhr (gene 25570) (UniProt Q01717); assay: NVS_GPCR_rTRH: NovaScreen (NVS) G Protein-Coupled Receptor Assay for rat Thyrotropin Releasing Hormone Receptor (TRH) (AID 2283329);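 also: hit means lower bound tracer signal versus DMSO baseline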
# How it was run: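 Rat forebrain membranes; radioligand displacement at TRH receptor by filter-based scintillation counting, read 4 h after dosing. Duplicate single-point screen at 25 uM, actives rerun in concentration series; loss of signal relative to DMSO.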
# [4] = molecular target: Estrogen receptor (Homo sapiens) (UniProt P03372); assay: OT_ER_ERaERa_1440: Odyssey Thera (OT) 24-hour HEK293T Protein-Complementation Assay for Estrogen Receptor-alpha/-alpha Homodimer (AID 2283349);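 also: hits raise fluorescence above DMSO for agonists and antagonists alike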
# How it was run: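 Cells (HEK293T) carrying the fragment-tagged ERα LBD (aa 310-547) pair are treated with chemical for 24 hours. Nuclear and/or cytoplasmic fluorescence is then quantified on a laser scanning cytometer. Activity is scored as signal gain against DMSO.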
# [5] = molecular target: Estrogen receptor (Homo sapiens) (UniProt P03372); assay: OT_ER_ERaERa_0480: Odyssey Thera (OT) 8-hour HEK293T Protein-Complementation Assay for Estrogen Receptor-alpha/-alpha Homodimer (AID 2283351);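 also: rise in fluorescence from reassembled reporter fragments on ERα LBD homodimer in nucleus or whole cell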
# How it was run: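 Read-out: fluorescence intensity rise relative to DMSO, nuclear for agonists, nuclear plus cytoplasmic for antagonists. Construct is the ERα LBD (aa 310-547) homodimer fragment-complementation pair, stably expressed in HEK293T; exposure 8 h.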
# [6] = molecular target: human Thromboxane A2 Receptor (TXA2), TBXA2R (gene 6915) (UniProt P21731); assay: NVS_GPCR_hTXA2: NovaScreen (NVS) G Protein-Coupled Receptor Assay for human Thromboxane A2 Receptor (TXA2) (AID 2283282);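 also: actives reduce bound radioligand signal relative to DMSO baseline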
# How it was run: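 Cell-free radioligand binding with human platelet-derived receptor; 1 h after dosing, filter-based scintillation counting, loss of signal vs DMSO. Primary screen in duplicate at 25 uM.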
# [7] = molecular target: D(1A) dopamine receptor (Homo sapiens) (UniProt P21728); assay: NVS_GPCR_hDRD1: NovaScreen (NVS) G Protein-Coupled Receptor Assay for human Dopamine Receptor D1 (DRD1) (AID 2283269)
# How it was run: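 Radioligand displacement binding on membranes/protein extracted from HEK293 expressing human D1, cell-free; read 1 h after dosing by filter-based scintillation counting. Primary screen in duplicate at 25 uM, actives followed up in concentration series; signal loss versus DMSO baseline.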
# [8] = molecular target: human Peripheral-type Benzodiazepine Receptor (PBR), TSPO (gene 706) (UniProt P30536); assay: NVS_MP_hPBR: NovaScreen (NVS) Membrane Protein Assay for human Peripheral-type Benzodiazepine Receptor (PBR) (AID 2283331);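 also: hits reduce radioligand binding relative to DMSO baseline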
# How it was run: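 Cell-free radioligand displacement, human colonic membranes, 1 h exposure. Filter radiodetection read-out. Single-concentration duplicates (25 uM), then concentration-response for actives; DMSO negative control.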
# [9] = molecular target: rat Peripheral-type Benzodiazepine Receptor (PBR), Tspo (gene 24230) (UniProt P16257); assay: NVS_MP_rPBR: NovaScreen (NVS) Membrane Protein Assay for rat Peripheral-type Benzodiazepine Receptor (PBR) (AID 2283335)
# How it was run: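 Single-concentration duplicate screening at 25 uM preceded concentration-series retesting of actives. Binding of a specific radioligand to rat kidney membrane PBR was read by filtration radiodetection after 1 h, with plate-wise positive and negative controls.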
# [10] = molecular target: bovine Estrogen Receptor (ER), ESR1 (gene 407238) (UniProt P49884); assay: NVS_NR_bER: NovaScreen (NVS) Nuclear Receptor Binding Assay for bovine Estrogen Receptor (ER) (AID 2283345);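 also: actives lower the bound radioligand count which means they displace the ER ligand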
# How it was run: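 Cell-free radioligand binding with bovine uterine membrane extracts, read 18 hours after dosing by scintillation counting. Loss of signal versus DMSO baseline indicates displacement. Primary screen run in duplicate at 25 uM, actives followed in concentration series.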
# [11] = molecular target: Estrogen receptor (Homo sapiens) (UniProt P03372); assay: NVS_NR_hER: NovaScreen (NVS) Nuclear Receptor Binding Assay for human Estrogen Receptor (ER) (AID 2283348)
# How it was run: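 MCF7-derived receptor extract, radiolabelled ligand, competitive displacement. Read: scintillation counts at 18 h. DMSO = negative control/baseline. Primary 25 uM duplicate; follow-up concentration–response.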
# Sequence of rat Thyrotropin Releasing Hormone Receptor (TRH), Trhr (gene 25570) (Q01717 whole entry, looked up): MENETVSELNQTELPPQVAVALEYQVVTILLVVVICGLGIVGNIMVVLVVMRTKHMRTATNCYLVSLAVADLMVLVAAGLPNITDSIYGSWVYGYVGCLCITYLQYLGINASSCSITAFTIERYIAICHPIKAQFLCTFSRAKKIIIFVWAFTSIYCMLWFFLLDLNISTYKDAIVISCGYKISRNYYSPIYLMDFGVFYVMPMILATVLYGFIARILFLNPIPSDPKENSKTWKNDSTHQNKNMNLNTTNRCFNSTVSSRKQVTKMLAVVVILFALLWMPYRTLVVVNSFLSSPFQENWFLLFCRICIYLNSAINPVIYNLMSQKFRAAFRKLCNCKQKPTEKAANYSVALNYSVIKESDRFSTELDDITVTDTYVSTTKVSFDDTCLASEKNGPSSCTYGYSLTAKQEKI
# Sequence of rat Peripheral-type Benzodiazepine Receptor (PBR), Tspo (gene 24230) (P16257 whole entry, looked up): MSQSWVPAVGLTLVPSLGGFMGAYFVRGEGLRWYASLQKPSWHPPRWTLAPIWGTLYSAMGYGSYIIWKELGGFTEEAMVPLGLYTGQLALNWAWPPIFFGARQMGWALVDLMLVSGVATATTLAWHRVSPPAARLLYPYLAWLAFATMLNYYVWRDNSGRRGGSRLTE
# Sequence of human Peripheral-type Benzodiazepine Receptor (PBR), TSPO (gene 706) (P30536 whole entry, looked up): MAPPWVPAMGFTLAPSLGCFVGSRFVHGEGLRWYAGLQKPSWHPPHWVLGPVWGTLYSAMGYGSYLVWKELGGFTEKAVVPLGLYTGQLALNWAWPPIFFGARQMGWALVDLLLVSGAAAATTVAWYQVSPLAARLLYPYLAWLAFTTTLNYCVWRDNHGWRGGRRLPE
# Sequence of bovine Estrogen Receptor (ER), ESR1 (gene 407238) (P49884 whole entry, looked up): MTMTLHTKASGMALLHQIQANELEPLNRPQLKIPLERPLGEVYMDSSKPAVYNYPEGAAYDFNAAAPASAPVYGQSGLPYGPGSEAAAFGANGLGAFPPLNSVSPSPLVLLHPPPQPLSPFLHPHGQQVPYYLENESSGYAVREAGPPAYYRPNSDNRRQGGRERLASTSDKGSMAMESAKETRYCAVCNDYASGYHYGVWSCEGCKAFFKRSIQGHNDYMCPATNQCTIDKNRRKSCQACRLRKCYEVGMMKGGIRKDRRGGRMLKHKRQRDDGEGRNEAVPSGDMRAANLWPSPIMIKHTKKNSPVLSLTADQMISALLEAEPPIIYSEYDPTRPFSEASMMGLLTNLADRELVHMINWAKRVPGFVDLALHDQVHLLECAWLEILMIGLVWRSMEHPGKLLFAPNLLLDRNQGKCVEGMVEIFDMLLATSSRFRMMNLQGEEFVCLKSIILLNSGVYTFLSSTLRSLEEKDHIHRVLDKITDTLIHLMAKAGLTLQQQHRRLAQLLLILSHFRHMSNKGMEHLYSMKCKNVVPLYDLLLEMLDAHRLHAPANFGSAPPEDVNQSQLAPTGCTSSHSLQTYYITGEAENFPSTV
# Sequence of Estrogen receptor (Homo sapiens) (P03372 whole entry, looked up, the tested form may be a part): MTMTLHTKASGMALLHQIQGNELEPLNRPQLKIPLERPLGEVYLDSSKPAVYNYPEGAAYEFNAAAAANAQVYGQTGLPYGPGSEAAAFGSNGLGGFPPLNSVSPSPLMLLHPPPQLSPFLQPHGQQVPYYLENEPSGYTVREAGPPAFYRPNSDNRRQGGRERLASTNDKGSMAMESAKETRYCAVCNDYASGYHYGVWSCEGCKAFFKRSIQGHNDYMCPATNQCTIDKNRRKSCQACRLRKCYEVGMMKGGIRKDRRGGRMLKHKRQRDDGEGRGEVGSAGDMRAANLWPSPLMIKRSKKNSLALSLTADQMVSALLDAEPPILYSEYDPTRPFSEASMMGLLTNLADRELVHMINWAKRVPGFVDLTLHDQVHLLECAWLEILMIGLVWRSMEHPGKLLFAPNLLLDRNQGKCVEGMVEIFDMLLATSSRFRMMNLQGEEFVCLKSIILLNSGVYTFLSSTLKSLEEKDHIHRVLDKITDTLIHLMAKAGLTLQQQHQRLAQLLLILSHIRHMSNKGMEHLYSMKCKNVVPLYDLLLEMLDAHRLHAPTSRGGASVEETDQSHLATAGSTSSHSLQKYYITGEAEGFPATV
# Sequence of human Thromboxane A2 Receptor (TXA2), TBXA2R (gene 6915) (P21731 whole entry, looked up): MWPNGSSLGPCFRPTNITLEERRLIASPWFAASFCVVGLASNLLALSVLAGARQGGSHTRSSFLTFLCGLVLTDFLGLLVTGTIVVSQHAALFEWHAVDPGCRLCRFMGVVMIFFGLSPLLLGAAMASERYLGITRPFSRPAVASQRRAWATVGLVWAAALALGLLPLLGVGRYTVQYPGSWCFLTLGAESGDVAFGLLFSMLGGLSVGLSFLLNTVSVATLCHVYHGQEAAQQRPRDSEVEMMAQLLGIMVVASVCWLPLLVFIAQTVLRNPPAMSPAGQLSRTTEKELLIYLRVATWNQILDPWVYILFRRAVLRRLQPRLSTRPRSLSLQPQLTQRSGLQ
# Sequence of sheep Cyclooxygenase-1 (Cox1), PTGS1 (gene 443551) (P05979 whole entry, looked up): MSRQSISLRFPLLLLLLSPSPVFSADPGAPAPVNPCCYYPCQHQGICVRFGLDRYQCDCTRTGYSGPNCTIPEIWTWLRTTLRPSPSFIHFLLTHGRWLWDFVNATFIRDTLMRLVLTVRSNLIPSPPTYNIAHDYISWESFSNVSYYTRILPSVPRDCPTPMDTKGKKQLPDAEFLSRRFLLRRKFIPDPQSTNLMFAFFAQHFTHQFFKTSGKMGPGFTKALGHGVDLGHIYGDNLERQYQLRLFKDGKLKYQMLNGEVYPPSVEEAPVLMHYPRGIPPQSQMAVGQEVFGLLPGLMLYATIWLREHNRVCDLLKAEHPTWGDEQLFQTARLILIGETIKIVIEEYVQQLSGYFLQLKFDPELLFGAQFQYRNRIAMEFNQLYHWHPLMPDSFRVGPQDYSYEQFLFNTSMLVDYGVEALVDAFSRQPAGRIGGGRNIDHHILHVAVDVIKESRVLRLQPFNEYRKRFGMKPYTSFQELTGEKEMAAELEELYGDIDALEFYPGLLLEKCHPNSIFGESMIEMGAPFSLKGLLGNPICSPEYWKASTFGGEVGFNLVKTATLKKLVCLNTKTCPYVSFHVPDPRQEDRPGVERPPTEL
# Sequence of D(1A) dopamine receptor (Homo sapiens) (P21728 whole entry, looked up): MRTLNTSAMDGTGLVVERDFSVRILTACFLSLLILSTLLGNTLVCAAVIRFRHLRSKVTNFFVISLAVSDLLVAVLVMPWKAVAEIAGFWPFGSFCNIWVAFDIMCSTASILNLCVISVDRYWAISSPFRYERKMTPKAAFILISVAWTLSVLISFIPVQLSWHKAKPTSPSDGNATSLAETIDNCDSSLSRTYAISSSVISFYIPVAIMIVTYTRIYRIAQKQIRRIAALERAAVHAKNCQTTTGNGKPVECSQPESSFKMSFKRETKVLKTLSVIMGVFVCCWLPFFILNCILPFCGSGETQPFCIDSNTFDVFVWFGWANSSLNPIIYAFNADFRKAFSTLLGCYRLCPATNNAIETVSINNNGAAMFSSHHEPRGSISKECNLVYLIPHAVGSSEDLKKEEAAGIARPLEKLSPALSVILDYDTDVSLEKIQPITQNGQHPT
smiles,measurement,setting,value
CCO[Si](CCCN=C=O)(OCC)OCC,outcome,[1],inactive
same,outcome,[2],inactive
c1ccc2c(c1)ccc1cc3c(ccc4ccccc43)cc12,AC50,[1],22.5 µM (active)
same,outcome,[3],inactive
same,outcome,[4],inactive
same,outcome,[5],inactive
CCCCCCCCc1ccc(Nc2ccc(CCCCCCCC)cc2)cc1,outcome,[6],inactive
C=CC(=O)OCC(Br)CBr (stereo not drawn),outcome,[7],inactive
C1=Cc2ccccc2C1,AC50,[8],15.2 µM (active)
same,outcome,[4],inactive
same,outcome,[5],inactive
CCOC(=O)Cc1cccc2ccccc12,outcome,[3],inactive
same,outcome,[4],inactive
same,outcome,[5],inactive
CCCCC/C=C\CCC=O,outcome,[3],inactive
same,outcome,[4],inactive
same,outcome,[5],inactive
Cc1ccc(N/N=c2\c(=O)cc/c(=N/Nc3ccc(S(=O)(=O)O)cc3)c2=O)c(C)c1,AC50,[8],7.15 µM (active)
same,AC50,[9],5.26 µM (active)
same,outcome,[4],inactive
same,outcome,[5],inactive
C=C1C2CCC(C2)C1(C)C (stereo not drawn),outcome,[3],inactive
same,outcome,[4],inactive
same,outcome,[5],inactive
CC(=O)OC(C)C,outcome,[3],inactive
same,outcome,[10],inactive
same,outcome,[11],inactive
same,outcome,[4],inactive
same,outcome,[5],inactive
CCCCCCCCCCCCCOP(=O)(O)O,AC50,[8],18.4 µM (active)
same,outcome,[10],inactive
same,outcome,[11],inactive
same,outcome,[4],inactive
same,outcome,[5],inactive
CC=C1CC2C=CC1C2 (stereo not drawn),outcome,[3],inactive
same,outcome,[4],inactive
same,outcome,[5],inactive
O=S(=O)(O)c1ccccc1C=Cc1ccc(-c2ccc(C=Cc3ccccc3S(=O)(=O)O)cc2)cc1,AC50,[8],0.6 µM (active)
same,AC50,[9],2.43 µM (active)
same,outcome,[10],inactive
same,outcome,[11],inactive
same,outcome,[5],inactive
CO[Si](OC)(OC)c1ccccc1,outcome,[3],inactive
same,outcome,[4],inactive
same,outcome,[5],inactive
CCCCCCCC[N+](C)(CCCCCCCC)CCCCCCCC,AC50,[8],3.77 µM (active)
same,outcome,[4],inactive
same,outcome,[5],inactive
CC/C=C\C/C=C\C/C=C\CCCCCCCC(=O)O,outcome,[3],inactive
same,AC50,[8],11.6 µM (active)
same,AC50,[11],25 µM (active)
same,outcome,[4],inactive
same,outcome,[5],inactive
CCO[Si](C)(OCC)OCC,outcome,[3],inactive
same,outcome,[4],inactive
same,outcome,[5],inactive
CC(C)c1ccc2c(C(C)C)cc(C(C)C)c(S(=O)(=O)O)c2c1,outcome,[9],inactive
same,outcome,[11],inactive
same,outcome,[4],inactive
same,outcome,[5],inactive
S=C(NC1CCCCC1)NC1CCCCC1,AC50,[6],1.56 µM (active)
same,outcome,[10],inactive
same,outcome,[11],inactive
